The assay has as its system E. coli TESEC Mtb Alr. Put plainly: growth (OD600 after 10 h); higher = more growth (less inhibition). The settings on record: compound 0.1 mM. Here is the method: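 TESEC Mtb Alr E. coli, or the Alr+ wild-type control, in 384-well plates with Prestwick library compounds at 0.1 mM and 1% DMSO, across arabinose induction levels of 1E3 to 1E7 nM. Growth is read as OD600 after 10 h at 37 °C in triplicate biological replicates.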

The mark [1] stands for this setting: arabinose 1000 nM, raw OD600 reference: median of DMSO wells 0.294, cell-free background 0.041.
[2] abbreviates: arabinose 10000 nM, raw OD600 reference: median of DMSO wells 0.264, cell-free background 0.041.
Setting [3] is: arabinose 100000 nM, raw OD600 reference: median of DMSO wells 0.201, cell-free background 0.041.
[4] abbreviates: arabinose 1000000 nM, raw OD600 reference: median of DMSO wells 0.193, cell-free background 0.041.
Where [5] appears, read: arabinose 10000000 nM, raw OD600 reference: median of DMSO wells 0.146, cell-free background 0.041.

Molecules are shown by their SMILES. Where a name gives a salt, the structure may show the parent alone. ± gives the standard deviation of the averaged measurements.

Take `CCCC[N+]1(C)[C@@H]2CC(OC(=O)[C@H](CO)c3ccccc3)C[C@H]1[C@@H]1O[C@@H]12` (stereo not given in full) [Butylscopolammonium (n-) bromide]: the growth came to 0.296 ± 0.012 under setting [1]; 0.2707 ± 0.0023 under setting [2]; 0.189 ± 0.01 under setting [3]; 0.185 ± 0.0011 under setting [4]; 0.132 ± 0.0029 under setting [5].

In the case of `c1ccc2c(c1)OCC(C1=NCCN1)O2` (stereo not given) [Idazoxan hydrochloride], the growth reads like this: under setting [1], 0.281 ± 0.02; under setting [2], 0.27 ± 0.0069; under setting [3], 0.188 ± 0.0024; under setting [4], 0.192 ± 0.0045; under setting [5], 0.141 ± 0.0099.

With `CCC(=O)O[C@@](Cc1ccccc1)(c1ccccc1)[C@@H](C)CN(C)C` [Levopropoxyphene napsylate], the growth runs as follows: under setting [1], 0.249 ± 0.005; under setting [2], 0.283 ± 0.012; under setting [3], 0.176 ± 0.014; under setting [4], 0.1558 ± 0.001; under setting [5], 0.15 ± 0.0048.

Turning to `CCC1(c2cccc(O)c2)CCCCN(C)C1` (stereo not given) [Meptazinol hydrochloride], the growth stood at 0.3214 ± 0.0014 under setting [1]; 0.3 ± 0.0084 under setting [2]; 0.192 ± 0.015 under setting [3]; 0.203 ± 0.018 under setting [4]; 0.139 ± 0.0077 under setting [5].

Consider `C#C[C@]1(O)CC[C@H]2[C@@H]3CCC4=CC(=O)CC[C@]4(C)[C@H]3CC[C@@]21C` [Ethisterone], for which the growth under setting [1] was 0.28 ± 0.01; the growth under setting [2] was determined as 0.2589 ± 0.0022; the growth under setting [3] worked out at 0.21 ± 0.015; the growth under setting [4] was found to be 0.172 ± 0.0021; the growth under setting [5] is 0.1381 ± 0.001.

As to `CC(C)(C)NCC(O)c1ccccc1Cl` (stereo not given) [Tulobuterol], the growth reads like this: under setting [1], 0.272 ± 0.0075; under setting [2], 0.273 ± 0.0098; under setting [3], 0.174 ± 0.013; under setting [4], 0.203 ± 0.0095; under setting [5], 0.1357 ± 0.00093.

For `CC[N+]1(C)CCCC(OC(=O)C(O)(c2ccccc2)c2ccccc2)C1` (stereo not given) [Pipenzolate bromide], the growth is, setting by setting: under setting [1], 0.284 ± 0.014; under setting [2], 0.258 ± 0.012; under setting [3], 0.169 ± 0.0056; under setting [4], 0.186 ± 0.0047; under setting [5], 0.133 ± 0.0034.

As to `CC(NC(C)(C)C)C(=O)c1cccc(Cl)c1` (stereo not given) [Bupropion hydrochloride], the growth runs as follows: under setting [1], 0.283 ± 0.018; under setting [2], 0.257 ± 0.0069; under setting [3], 0.229 ± 0.023; under setting [4], 0.171 ± 0.0039; under setting [5], 0.136 ± 0.0076.

(Values after the supplement of paper PMC9262897, “Low-cost anti-mycobacterial drug discovery using engineered E. coli” (Nature Communications, 2022).)
